Test results reported in PubChem BioAssay.

Experiment: resazurin metabolic signal in HepG2 cells – cell-based, resazurin fluorescence, 24 h, PK04 Diversity Set, profiling panel (AID 1172); also: test concentration not given here
Conditions: HepG2 viability, higher = more signal
In the case of `COC(=O)[C@@]1(Cc2ccc(F)cc2)[C@H]2c3cc(C(=O)N(C)C)n(CCN4CCOCC4)c3C[C@H]2CN1C(=O)c1ccccc1`, the z-score was 0.255.
With `C[N+](C)(C)CCCCCCNC(=O)[C@@H]1C[C@@H]2C(=O)N[C@@H](Cc3ccccc3)C(=O)N2[C@@H]1c1ccc(O)cc1` the z-score was 1.17.
Work on `CO[C@H]1O[C@H](CO)[C@@H](OC(=O)Nc2ccc(C(F)(F)F)cc2)[C@H](OC(=O)Nc2ccccc2-c2ccccc2)[C@@H]1OC(=O)Nc1ccccc1-c1ccccc1` yielded a z-score of -0.889.
In the case of `C=C(CCCC)/C(=C/C[C@H](OC(C)=O)c1cccc(OCCO)c1)c1cc(C(=O)OC)ccc1OC`, the z-score was 2.33.
In the case of `COc1ccc([Si](C)(C)[C@H]2[C@H](CCn3cc([C@H](O)c4ccccc4)nn3)O[C@@]3(C(=O)N(C)c4c(Br)cc(C)cc43)[C@@H]2C)cc1`, the z-score was -2.69.
`COCCOC(=O)N1C(=O)[C@@]2(c3cc(C#CC4(O)CCCCCC4)ccc31)[C@H](C(=O)N1CCc3cc(OC)c(OC)cc3C1)[C@H]1C(=O)O[C@H](c3ccccc3)[C@H](c3ccccc3)N1[C@@H]2c1ccc(O)cc1` gave a z-score of -0.511.
Work on `C=CCOC(=O)[C@H]1[C@@H]2C(=O)O[C@@H](c3ccccc3)[C@@H](c3ccccc3)N2[C@@H](c2ccc(OCCOC(=O)[C@H]3C[C@H]4C(=O)NCC(=O)N4[C@H]3c3ccc(O)cc3)cc2)[C@]12C(=O)Nc1ccc(I)cc12` yielded a z-score of 0.0134.
For `COCCOC(=O)N1C(=O)[C@@]2(c3cc(C#CC4=CCCCC4)ccc31)[C@H](c1ccc(OCCO)cc1)N1[C@H](c3ccccc3)[C@H](c3ccccc3)OC(=O)[C@H]1[C@@H]2C(=O)N1CCCCCCC1`, the z-score was -0.748.
